Data on 40 compounds can be found in PubChem BioAssay (NCI).

About 79,000 compounds went through this panel and 15% of them were active in at least one assay; those are over-represented in the sample as a whole. Calls of active or inactive are those of the source. Rule as the data show it: active = growth inhibition above about 70%; inactive = the rest.

The nature of one assay: NCI Yeast Anticancer Drug Screen. Data for the bub3 strain (AID 167). The conditions noted are these: S. cerevisiae bub3 mutant strain, at 50.0 µM, hits give high values. The procedure, abridged:
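Compounds were applied to a genetically altered yeast strain carrying a cell-cycle control defect. Growth inhibition was scored against vehicle-treated controls.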
In the case of `CNC(=O)CCC(NC(=O)OC(C)(C)C)C(=O)NC(Cc1ccc(NC(=O)CCCCC(C)=O)cc1)C(=O)NCC(=O)NC` (stereo unspecified), the growth inhibition is 3.75% (inactive).
In the case of `CC1(C(=O)Sc2ccccc2)OC1(C)c1ccccc1` (stereo unspecified), the growth inhibition was 14.8% (inactive).
Still for that read-out and setting: as for `O=P(NC1CCCCC1)(NC1CCCCC1)NC1CCCCC1`, the figure is 12.8% (inactive); as for `N#Cc1cc(N2CCCCC2)ccc1[N+](=O)[O-]`, -4.5% (inactive); as for `O=C1CSc2ccncc2N1`, 15.2% (inactive).
In the case of `COc1ccc2nc3ccccc3c(NCCCN(C)C)c2c1[N+](=O)[O-]`, the growth inhibition was -13.3% (inactive).

A further assay can be described thus: NCI Yeast Anticancer Drug Screen. Data for the mlh1 rad18 strain (AID 175). The following applies: S. cerevisiae mlh1 rad18 strain growth inhibition; at 50.0 µM; hits give high values. The procedure, abridged: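 Read-out is yeast growth inhibition, calculated against vehicle-only controls. The compound was applied to a strain engineered with DNA damage repair alterations.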
As for `CC(NC(=O)C(=O)c1ccccc1)c1ccccc1` (stereo unspecified), the growth inhibition was -12.2% (inactive).
On the same count and under the same terms, as for `CC12CC3C(CC1O2)C3(C)C` (stereo unspecified), the figure is -43.2% (inactive); as for `CCOC(=O)c1ccc(N=C(N)N)cc1`, 19.6% (inactive).
Consider `C=C1C2CCC3(CCC4C5(C)CCCC4(CN(C(C)=O)C5)C3C2)C1O` (stereo unspecified), for which the growth inhibition is 8.95% (inactive).
As to `CC(=O)NNc1nc(C)c(C(/C=C/c2ccccc2O)=N/N=C(N)N)s1`, the growth inhibition was -33.2% (inactive).
In the case of `CCCCC(=O)C(CC)(c1ccccc1)N(C)C` (stereo unspecified), the growth inhibition is -17.9% (inactive).
As for `c1ccc2c(c1)ccc1c2c[n+](CCCCCCCC[n+]2cc3c4ccccc4ccc3c3ccccc32)c2ccccc12`, the growth inhibition was 90.5% (active).
With `NC(CCC(F)(F)F)C(=O)O` (stereo unspecified), the growth inhibition is 6.65% (inactive).
On the same count and under the same terms, as for `C/C(CC(O)(C(F)(F)Cl)C(F)(F)Cl)=N\Nc1ccccc1`, the figure is 17.5% (inactive).
Take `Cc1cc(Br)c[nH]c1=O`: the growth inhibition is 5.05% (inactive).
`CN1CC2=C(NC(=S)NC2c2ccccc2Cl)/C(=C/c2ccccc2Cl)C1` (stereo unspecified): the growth inhibition was -5.15% (inactive).
Regarding `CCC(=O)c1c(O)cc(O)cc1O`, the growth inhibition was -25% (inactive).
For the compound `CCCCOC(OCCCC)C(OCCCC)OCCCC`, the growth inhibition is 38% (inactive).
With `CC(C)C1CCC2(C)C(CCC3C4(C)CCCC32OC4)C1` (stereo unspecified), the growth inhibition is 11.4% (inactive).
For `CC(OC(C)C(N)=O)C(N)=O` (stereo unspecified), the growth inhibition was -1.15% (inactive).
`CCC1c2ccccc2[C@H]2C(c3ccccc3)=NN(c3ccccc3)[C@H]2N1CC` (stereo partly specified): the growth inhibition is 40.5% (inactive).
For the compound `Cc1ccccc1Nc1nc2ccccc2nc1NS(=O)(=O)c1ccccc1`, the growth inhibition is -58.4% (inactive).
As for `COc1ccc(S(=O)(=O)N/N=C/C(=O)OCOC(=O)C(C)(C)C)cc1`, the growth inhibition is 19.1% (inactive).
`O=C(Cn1c2c(c3ccccc31)CCCC2)N1CCCC1`: the growth inhibition was -23.7% (inactive).
Same read-out and setting: as for `O=[N+]([O-])c1cc(Br)ccc1N1CCCCC1`, the figure is -20.8% (inactive); as for `COCc1cc(=O)c(OC)cn1CCO`, -5.2% (inactive); as for `CCn1c(C)cc(=NC(=O)c2ccccc2O)n1-c1ccccc1`, 16.7% (inactive).
Regarding `CC(C)c1ccc(O)c(Cc2cc(C(C)C)cc(Cc3cc(C(C)C)ccc3O)c2O)c1`, the growth inhibition is -3.25% (inactive).
The same measure, in the same setting: as for `O=C(CBr)OCCC1CCCCC1`, the figure is 32.5% (inactive).
Take `C=CCOC(=O)C1CC=CCC1C(=O)OCC=C` (stereo unspecified): the growth inhibition is -9.8% (inactive).
On the same count and under the same terms, as for `CC(=O)Nc1ccc(Sc2ccc(NC(C)=O)cc2O)c(O)c1`, the figure is 41.9% (inactive).
Turning to `CC1(C)OC2C(C3N(c4ccccc4)CCN3c3ccccc3)OC(n3ccc(=O)[nH]c3=O)C2O1` (stereo unspecified), the growth inhibition is -12.7% (inactive).
For the compound `CCOC(=O)CCCN1CCC=C(C#N)C1`, the growth inhibition is 7.85% (inactive).
For `COC(=O)C(Cc1nc2ccccc2[nH]c1=O)C(NO)C(=O)Nc1c(Cl)cc([N+](=O)[O-])cc1Cl` (stereo unspecified), the growth inhibition was -1.75% (inactive).
On to `CC12CC(=O)OC(Cc3ccccc31)O2` (stereo unspecified), for which the growth inhibition was -40.5% (inactive).
The same measure, in the same setting: as for `CC(C)CCC[C@@H](C)[C@H]1CC[C@H]2[C@@H]3CC[C@H]4OC(=O)CC[C@]4(C)[C@H]3CC[C@]12C`, the figure is -9.85% (inactive); as for `Cn1ccc(=O)c2ccccc21`, 1.9% (inactive); as for `COc1c(C)c2c(c(C)c1Cl)Oc1c(C=O)c(O)c(Cl)c(C)c1C(=O)O2`, 54.4% (inactive).
As to `CN1N=C(c2ccccc2)C(C(c2ccccc2[N+](=O)[O-])C2C(=O)N(C)N=C2c2ccccc2)C1=O` (stereo unspecified), the growth inhibition was -2.1% (inactive).
With `CNC(=O)CCC(NC(=O)OC(C)(C)C)C(=O)NC(Cc1ccc(NC(=O)CCCCC(C)=O)cc1)C(=O)NCC(=O)NC` (stereo unspecified), the growth inhibition was -2.1% (inactive).
As to `CC1(C(=O)Sc2ccccc2)OC1(C)c1ccccc1` (stereo unspecified), the growth inhibition was 18.1% (inactive).
For the compound `O=P(NC1CCCCC1)(NC1CCCCC1)NC1CCCCC1`, the growth inhibition was 14.2% (inactive).
Turning to `N#Cc1cc(N2CCCCC2)ccc1[N+](=O)[O-]`, the growth inhibition was -0.4% (inactive).
Regarding `O=C1CSc2ccncc2N1`, the growth inhibition is 24.1% (inactive).
For `COc1ccc2nc3ccccc3c(NCCCN(C)C)c2c1[N+](=O)[O-]`, the growth inhibition was -4.7% (inactive).
